# NR3A LBD binder: binders of NR3A ligand-binding domain, primary screen, biophysical, differential scanning fluorimetry, uHTS; Glutamate receptor ionotropic, NMDA 3A (GRIN3A) ligand-binding domain; NR3A LBD differential scanning fluorimetry, Tm shift; 0% = protein alone, 100% = glycine-bound protein; Tm shift relative to glycine control, % at 25 µM; 340,000 tested, 2.5% active; AID 1259313, 2017;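 active = melting temperature shift of at least 10% of the positive control shift, at one fixed dose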
# CRFR2-BP antag: antagonists of CRF-BP/CRF-R2 complex, primary screen, cell-based, HEK293, calcium dye fluorescence, uHTS | AID 588475, 2011 | 350,000 tested, 0.59% active | inhibition, % at 11.8 µM | CRF-induced calcium fluorescence;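 active = inhibition of the ligand-induced calcium signal above about 50% at the single tested concentration, limit read from the data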
# CRFBP-R2 agonist: agonists of CRF-BP/CRF-R2 complex, primary screen, cell-based, HEK293, calcium dye fluorescence, uHTS; CRF-binding protein / CRF receptor 2 complex (human); calcium dye fluorescence (FLIPR); percent of saturating CRF peptide response; activation, % at 13.2 µM; 350,000 tested, 0.46% active; AID 588473, 2011;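 active = activation of at least 50%, plus an integration ratio under a set limit after plate pattern correction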
# ANO1 activ: TMEM16A chloride channel activators or potentiators, primary screen, cell-based, HTS; B-score at 10 µM; Anoctamin-1 (Mus musculus), Q8BHY3; HEK293 TMEM16A/YFP-H148Q/I152L, iodide quench fluorescence; stronger effect = lower value; 340,000 tested, 0.3% active;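 active = fluorescence-ratio B-score plate-corrected deviation score at least 3 library SD below zero, with starting fluorescence score within 5 deviations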;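 note: channel opened by trigger with iodide after compound preincubation; score built on the fluorescence ratio of max minus min over baseline; more negative score means more quench and so TMEM16A activation or potentiation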
# MPTP inh: mitochondrial permeability transition pore inhibitors, primary screen, biochemical, isolated mouse mitochondria, absorbance. Ca2+ swelling absorbance, 30 min. inhibition, % at 10 µM. 360,000 tested, 1.4% active. AID 602449, 2012;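 active = inhibition of 50% or more, scaled per plate between neutral and stimulator controls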
# ANO1 block: TMEM16A chloride channel inhibitors, primary screen, cell-based, HTS. Anoctamin-1 (Mus musculus), Q8BHY3. HEK293 TMEM16A/YFP iodide influx fluorescence, ionomycin. normalized B-score (activity score, 25-100; higher = stronger inhibition) at 10 µM. 310,000 tested, 1.2% active. AID 588511, 2011;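 active = ratio plate-corrected score three or more library SD toward inhibition, starting fluorescence score within five deviations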;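 note: score derived from kinetic fluorescence span divided by baseline fluorescence per well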
# Hits are given with their value; i = inactive; nt = no result shown. Hits are enriched below; roughly 5.1% of the tested compounds scored in any of these assays.
SMILES,NR3A LBD binder,CRFR2-BP antag,CRFBP-R2 agonist,ANO1 activ,MPTP inh,ANO1 block
C=CC[C@H](CC(=O)NCCO)C(=O)NC[C@@H](OC(=O)[C@@H](CC=C)CC(=O)OC(C)(C)C)c1ccccc1,i,i,i,-18,i,nt
Cc1cc2cc(CN(CC3CCCO3)C(=S)NCc3ccco3)c(=O)[nH]c2cc1C (stereo unspecified),13,i,i,i,i,i
COc1cccc(CN2CCNC(=O)C2CC(=O)N(C)C2CCCCC2)c1 (stereo unspecified),i,i,i,i,i,i
Cc1cc(C)cc(N2CC(C(=O)NC3CCCCC3)CC2=O)c1 (stereo unspecified),i,i,i,i,i,i
CC(NC(=O)C(NS(=O)(=O)c1cccc2nsnc12)C(C)C)c1ccccc1 (stereo unspecified),i,i,i,i,i,i
O=C(Cc1ccc(Cl)cc1)NN1C(=O)c2ccccc2C1=O,i,i,i,i,i,i
CC(=O)Oc1ccc(/C=C2/SC(=S)N(Cc3ccccc3)C2=O)cc1,i,i,i,i,i,i
Cc1cnc(=O)[nH]c1SCc1ccc([N+](=O)[O-])cc1,i,i,i,i,i,i
O=C(Nc1ccccc1)Nc1nc(-c2ccc(F)c(F)c2)cs1,27.9,i,i,i,i,i
COc1cccc(Nc2nn3c(=O)c4ccccc4nc3s2)c1,23,i,i,i,i,nt
COc1cccc(NC(=O)C2(C)CCCN2C(=O)C(C)C)c1OC (stereo unspecified),nt,nt,nt,nt,i,nt
Cc1cc(Cl)nc(-c2ccccc2O)n1,i,i,i,i,i,i
CCCNC(=S)Nc1cccc(C(F)(F)F)c1,i,i,i,i,i,i
COCCN(Cc1cc2ccc(C)cc2[nH]c1=O)S(=O)(=O)c1ccccc1,i,i,i,i,i,i
O=C1NC(=S)S/C1=C\c1cc(Cl)cc(Cl)c1O,17,i,83,i,i,nt
C[C@@H](c1ccccc1)N1C[C@H](COCc2ccccc2)Oc2cc(N3CC[C@H](O)C3)ccc2S1(=O)=O,nt,nt,nt,nt,i,nt
CCc1cc(-c2[nH]ncc2-c2ccc(OC)cc2)c(O)cc1O,40.6,i,i,i,i,i
C/C(=N\NC(=O)c1nnn(-c2nonc2N)c1CN(C)c1ccccc1)c1ccc(O)cc1,i,i,i,i,i,i
NC(=S)NNC(=O)c1cc(C(F)(F)F)cc(C(F)(F)F)c1,31,i,i,i,i,i
COc1cc(/C=C2/C(=N)N3C(SC)=NSC3=NC2=O)ccc1OC(=O)c1ccco1,i,i,i,i,i,i
CC(=NNC(=O)c1ccncc1)c1ccc2ccccc2c1O,i,i,296.5,i,i,nt
CC1C(=O)C(C)C(c2cccs2)NC1c1cccs1 (stereo unspecified),i,57.3,i,i,i,i
CC1=NNC(=O)C1CC(=O)N/N=C/c1ccc(C)o1 (stereo unspecified),18.3,i,i,i,i,i
Cc1cccc(NC(=O)c2nc[nH]c2C(=O)NCCCNC(=O)c2[nH]cnc2C(=O)Nc2cccc(C)c2)c1,12.3,i,i,i,i,nt
C[C@@H]1CCCCO[C@H](CN(C)S(=O)(=O)c2cccs2)[C@@H](C)CN([C@H](C)CO)C(=O)c2cc(NC(=O)C3CCCCC3)ccc2O1,nt,i,i,nt,i,nt
COc1ccc(S(=O)(=O)N(CC(C)C)C2CCS(=O)(=O)C2)cc1OC (stereo unspecified),i,71.0,i,i,i,i
COc1cc(/C=C2/C(=O)N(c3ccc(C(=O)O)cc3)N=C2C)cc(OC)c1O,i,i,i,i,i,i
CCOc1cc(/C=N/NC(=O)c2cc3c(ccc4ccccc43)o2)ccc1O,28.3,i,i,i,i,i
Cc1ccc2nc(-c3ccccc3)c(-c3ccccc3)nc2c1,i,i,i,i,i,i
CC1CCN(C(=O)CSc2nc3ccccc3s2)CC1,i,i,i,i,i,i

# Screens: PubChem BioAssay, several laboratories
